From PubChem BioAssay (Tox21)
Results filed as inconclusive are left out. Calls of active or inactive are those of the source. Unless noted, calls follow the shape of the dose curve; as a rule, active = well fitted curve in the direction sought with a large enough effect in the repeat runs; inconclusive = weak or mixed curves; inactive = no such curve, though single readings can be large; an effect the other way counts as inactive or inconclusive.

Assays:
[1] = qHTS assay to identify small molecule antagonists of the retinoid acid receptor (RAR) signaling pathway - cell viability counter screen (AID 1159551); conditions: C3RL4 cells viability, ATP luminescence (CellTiter-Glo), 6 h; series mostly up to 92.4 µM; also: nearly all actives have a fitted effect of over 35% in size
Method in brief: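 C3RL4 cells were seeded overnight at 37 C, then treated with compounds plus 1 uM (final) retinol for 6 h at 37 C. Viability was read as ATP by CellTiter-Glo luminescence after 30 min at room temperature.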

[2] = biological target: Luciferin 4-monooxygenase (Photinus pyralis) (UniProt P08659); assay: qHTS assay to identify small molecule inhibitors of firefly luciferase (AID 1224835); also: nearly all actives have a fitted effect of over 25% in size; also: potency is read from the fitted curve at half-maximal effect; conditions: purified P. pyralis luciferase, luminescence inhibition; series mostly up to 115 µM
Method in brief: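 Inhibition of purified Photinus luciferase is measured by luminescence. Substrate levels (D-luciferin, ATP) sit at their KM values. Each compound is tested in a concentration series.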

[3] = qHTS assay to identify small molecule agonists of the constitutive androstane receptor (CAR) signaling pathway - cell viability counter screen (AID 1224836); conditions: HepG2-CYP2B6-hCAR viability, CellTiter-Fluor, 23 h, PK11195 added to every well; series mostly up to 92.4 µM; also: nearly all actives have a fitted effect of over 45% in size
Method in brief: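 Cells were seeded and incubated 4 hrs. Compounds were added across 15 concentrations together with PK11195 at 0.75 uM final. Plates were incubated 23 hrs at 37 C. CellTiter-Fluor was added and fluorescence measured.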

[4] = biological target: Nuclear receptor subfamily 1 group I member 3 (Homo sapiens) (UniProt Q14994); assay: qHTS assay to identify small molecule antagonists of the constitutive androstane receptor (CAR) signaling pathway (AID 1224838); conditions: HepG2-CYP2B6-hCAR luciferase, CITCO-stimulated, 24 h; series mostly up to 92.4 µM; also: nearly all actives have a fitted effect of over 40% in size; also: potency is read from the fitted curve at half-maximal effect
Method in brief: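 HepG2 cells stably co-transfected with hCAR and a CYP2B6-2.2kb luciferase reporter were seeded 4 h before compound addition at 15 concentrations. Cells were stimulated with 50 nM CITCO (final) for 24 h at 37 C; luciferase luminescence was then read.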

[5] = biological target: Nuclear receptor subfamily 1 group I member 3 (Homo sapiens) (UniProt Q14994); assay: qHTS assay to identify small molecule agonists of the constitutive androstane receptor (CAR) signaling pathway (AID 1224839); conditions: HepG2 hCAR CYP2B6-luciferase, agonist mode, 24 h; series mostly up to 92.4 µM; also: nearly all actives have a fitted effect of over 15% in size; also: potency is read from the fitted curve at half-maximal effect;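 as to activation: HepG2 cells stably carrying human CAR and a CYP2B6 luciferase reporter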
Method in brief: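 Cells were plated and incubated 4 hrs, then dosed with compounds at 15 concentrations. PK11195 was added to 0.75 uM final. After 24 hrs at 37 C, luciferase luminescence was measured.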

[6] = qHTS assay to identify small molecule antagonists of the retinoic acid receptor (RAR) signaling pathway (AID 1159552; also: nearly all actives have a fitted effect of over 50% in size); conditions: C3RL4 RARE luciferase reporter, retinol-stimulated, 6 h; series mostly up to 92.4 µM
Method in brief: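 Retinol at 1 uM final stimulated RARE-luciferase expression in C3RL4 cells exposed to test compounds for 6 hr at 37 C. Reduced luminescence, read 30 min after detection reagent, indicated pathway antagonism.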

[7] = qHTS assay to identify small molecule agonists of the retinoic acid receptor (RAR) signaling pathway (AID 1159553); conditions: C3RL4 RARE luciferase reporter, agonist, 6 h; series mostly up to 73.3 µM; also: potency is read from the fitted curve at half-maximal effect
Method in brief: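 C3RL4 cells carrying a RARE luciferase reporter were plated overnight at 37 C, then exposed to compounds in DMSO for 6 hr at 37 C and 5% CO2. Luminescence was read 30 min after luciferase reagent addition at room temperature.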

[8] = qHTS assay to identify small molecule antagonists of the estrogen related receptor (ERR) signaling pathway from Tox21 library - cell viability counter screen (AID 1224834); conditions: ERR reporter cells viability, CellTiter-Fluor, 17.5 h; series mostly up to 92.4 µM; also: nearly all actives have a fitted effect of over 30% in size
Method in brief: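 ERR reporter cells were plated 6 h before compound addition, then exposed to test compounds in DMSO for 17.5 h at 37 C. Viability was read as CellTiter-Fluor fluorescence after a 30-minute incubation at 37 C.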

[9] = qHTS assay to identify small molecule antagonists of the constitutive androstane receptor (CAR) signaling pathway - cell viability counter screen (AID 1224837); conditions: HepG2-CYP2B6-hCAR viability, CellTiter-Fluor, 23 h, co-treated with 50 nM CITCO; series mostly up to 92.4 µM; also: nearly all actives have a fitted effect of over 45% in size; also: potency is read from the fitted curve at half-maximal effect
Method in brief: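 HepG2 cells stably expressing hCAR and a CYP2B6-2.2kb reporter were plated and pre-incubated 4 hr at 37 C/5% CO2, then given compounds at 15 concentrations plus 50 nM CITCO (final). After 23 hr, viability was read by CellTiter-Fluor fluorescence.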

[10] = qHTS assay to identify small molecule antagonists of the estrogen related receptor signaling pathway with the pleiotropic PPARgamma coactivator (PGC) from Tox21 10K library (AID 1224841; call rule not given here; also: actives are mostly falling curves and most rising ones were filed inactive; nearly all actives have a fitted effect of over 50% in size; also: potency is read from the fitted curve at half-maximal effect); conditions: PGC/ERR reporter cell line, ONE-Glo luciferase, 18 h; series mostly up to 92.4 µM
Method in brief: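 PGC/ERR reporter cells were seeded at 2,000 cells/well and held 6 hours at 37 C/5% CO2 before pin-tool addition of compounds in DMSO. After 18 hours at 37 C, One-Glo was added and luminescence read after 30 minutes at room temperature.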

[11] = qHTS assay to identify small molecule agonists of the estrogen related receptor signaling pathway with the pleiotropic PPARgamma coactivator (PGC) from Tox21 10K library (AID 1224842); conditions: PGC/ERR reporter cell line, luciferase ONE-Glo, 18 h; series mostly up to 92.4 µM; also: nearly all actives have a fitted effect of over 15% in size; also: potency is read from the fitted curve at half-maximal effect
Method in brief: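 Luminescence from One-Glo (30 min, room temperature) measured after PGC/ERR cells had 18 h at 37 C with pinned compound (23 nL in DMSO). Cells had been seeded at 2,000 per well and pre-incubated 6 h.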

[12] = qHTS assay to identify small molecule agonists of the RXR signaling pathway - cell viability counter screen (AID 1159529); conditions: RXR-alpha-bla HEK293T viability, CellTiter-Glo, 16 h; series mostly up to 76.8 µM;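 also: HEK 293T cells carrying an RXR-alpha UAS beta-lactamase reporter; nearly all actives have a fitted effect of over 50% in size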
Method in brief: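 Steps: seed RXR-alpha-UAS-bla HEK 293T cells in assay medium containing 2% charcoal-stripped FBS; incubate 5 hr; add compounds in DMSO; incubate 16 hr at 37 C; after the bla read, add CellTiter-Glo and read luminescence at 30 min.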

[13] = qHTS assay to identify small molecule antagonists of the estrogen related receptor signaling pathway with the pleiotropic PPARgamma coactivator (PGC) from Tox21 10K library - cell viability counter screen (AID 1224840; active = well fitted cell-killing curve with a large enough effect in the repeat runs, not every such curve was filed as active; also: nearly all actives have a fitted effect of over 40% in size); conditions: PGC/ERR reporter cells viability, CellTiter-Fluor, 17.5 h; series mostly up to 92.4 µM
Method in brief: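 PGC/ERR cells were seeded at 2,000 cells/well and left 6 hours at 37 C/5% CO2 before pin-tool addition of compounds in DMSO. After 17.5 hours at 37 C, CellTiter-Fluor was added and fluorescence read 30 minutes later.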
% is scaled to controls: 0 for no effect and ±100 for the full control effect.

Luciferin 4-monooxygenase (Photinus pyralis), sequence (P08659 whole entry, looked up): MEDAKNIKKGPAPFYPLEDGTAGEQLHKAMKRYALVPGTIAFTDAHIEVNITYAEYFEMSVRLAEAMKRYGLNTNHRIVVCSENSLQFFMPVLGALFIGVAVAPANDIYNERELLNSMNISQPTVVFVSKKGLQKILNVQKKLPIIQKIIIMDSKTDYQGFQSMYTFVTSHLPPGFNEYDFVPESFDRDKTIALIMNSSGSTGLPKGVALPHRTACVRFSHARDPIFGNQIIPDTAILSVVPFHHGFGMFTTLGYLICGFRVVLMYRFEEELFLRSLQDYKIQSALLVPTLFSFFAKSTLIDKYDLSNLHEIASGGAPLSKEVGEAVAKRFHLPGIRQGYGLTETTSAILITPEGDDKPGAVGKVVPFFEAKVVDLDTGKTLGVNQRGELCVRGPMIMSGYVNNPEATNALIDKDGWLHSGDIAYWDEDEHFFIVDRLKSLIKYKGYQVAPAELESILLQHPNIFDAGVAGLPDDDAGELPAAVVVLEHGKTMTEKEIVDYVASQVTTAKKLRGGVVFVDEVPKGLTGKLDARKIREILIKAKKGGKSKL
Nuclear receptor subfamily 1 group I member 3 (Homo sapiens), sequence (Q14994 whole entry, looked up): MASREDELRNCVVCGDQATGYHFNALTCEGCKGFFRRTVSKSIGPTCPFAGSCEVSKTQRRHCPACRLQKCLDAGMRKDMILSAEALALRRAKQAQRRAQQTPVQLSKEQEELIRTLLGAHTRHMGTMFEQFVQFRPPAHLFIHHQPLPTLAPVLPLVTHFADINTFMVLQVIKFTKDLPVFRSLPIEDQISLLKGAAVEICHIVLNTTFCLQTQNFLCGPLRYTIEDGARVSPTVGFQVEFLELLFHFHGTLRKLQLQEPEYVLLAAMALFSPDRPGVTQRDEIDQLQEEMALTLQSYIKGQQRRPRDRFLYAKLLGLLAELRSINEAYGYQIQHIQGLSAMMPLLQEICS

CN(C)C(=O)NC1(c2ccccc2)CCN(CCC[C@]2(c3ccc(Cl)c(Cl)c3)CCCN(C(=O)c3ccccc3)C2)CC1
inactive: activity change, negative = cytotoxicity [1] -1.37% [at 19 µM] | activity change, negative = inhibition [2] -2.4% [at 23.6 µM] | viability change, negative = cytotoxic [3] -28.7% [at 19 µM] | activity, negative = inhibition [4] -20.2% [at 19 µM] | activation [5] -6.21% [at 19 µM]

COc1cc2c(cc1N)oc1ccccc12
active: Potency [7] 12.5 µM | Potency [2] 36.3 µM | Potency [5] 31.3 µM
inactive: outcome [1] | Potency [6] | Potency [8] | Potency [3] | Potency [9] | Potency [4] | Potency [10]

CCCCCCCCCCCCCCCCOP(=O)([O-])OCC[N+](C)(C)C
inactive: outcome [1] | Potency [6] | Potency [7] | Potency [8] | Potency [2] | Potency [3] | Potency [9] | Potency [5] | Potency [10] | Potency [11]

C=CC(C)(O)CC/C=C(\C)CCC=C(C)C (stereo unspecified)
inactive: Potency [12] | outcome [1] | Potency [8] | Potency [3] | Potency [9] | Potency [13]

CC1(C)O[C@@H]2C[C@H]3[C@@H]4CCC5=CC(=O)CC[C@]5(C)[C@@]4(F)[C@@H](O)C[C@]3(C)[C@]2(C(=O)CCl)O1
inactive: outcome [1] | Potency [7] | Potency [8] | Potency [2] | Potency [9] | Potency [4] | Potency [5] | Potency [13]

CCCCCCOc1ccc(N)cc1
active: Potency [7] 10.9 µM | Potency [2] 31.7 µM | Potency [5] 27.3 µM | Potency [11] 12.2 µM
inactive: outcome [1] | Potency [6] | Potency [3] | Potency [9] | Potency [4] | Potency [13] | Potency [10]

CC(C)=CCC[C@](C)(O)[C@@H]1CC=C(C)CC1
inactive: Potency [6] | Potency [7] | Potency [8] | Potency [2] | Potency [3] | Potency [4] | Potency [5] | Potency [13]

O=Cc1ccc(F)c(Br)c1
inactive: Potency [12] | outcome [1] | Potency [8] | Potency [2] | Potency [3] | Potency [4] | Potency [5] | Potency [13]

Cc1c(N)cccc1N
inactive: Potency [12] | outcome [1] | Potency [8] | Potency [2] | Potency [3] | Potency [9] | Potency [4] | Potency [5] | Potency [13]

Clc1cccc(-c2cc(Cl)cc(Cl)c2)c1
inactive: outcome [1] | Potency [6] | Potency [7] | Potency [8] | Potency [2] | Potency [3] | Potency [9] | Potency [13] | Potency [10] | Potency [11]

CCOC(=O)COc1ccc2c(c1)CC(NCC(O)c1cccc(Cl)c1)CC2 (stereo unspecified)
inactive: outcome [1] | Potency [6] | Potency [7] | Potency [2] | Potency [4] | Potency [5] | Potency [10] | Potency [11]

Cc1nc(-c2ccccn2)ncc1C(=O)Nn1cc(C)c2cc(F)ccc21
active: Potency [9] 24.3 µM | Potency [4] 13.7 µM | Potency [10] 38.6 µM
inactive: outcome [1] | Potency [6] | Potency [8] | Potency [2] | Potency [5] | Potency [11]

ICCc1ccccc1
inactive: outcome [1] | Potency [8] | Potency [3] | Potency [9] | Potency [10] | Potency [11]

C[C@]12C(=O)OC(=O)[C@H]1[C@H]1C=C[C@@H]2C1
inactive: outcome [1] | Potency [6] | Potency [8] | Potency [2] | Potency [3] | Potency [9] | Potency [4] | Potency [13] | Potency [10] | Potency [11]

CCN(CCCc1ccccc1)CCCc1ccccc1
inactive: outcome [1] | Potency [6] | Potency [7] | Potency [8] | Potency [2] | Potency [3] | Potency [9] | Potency [13] | Potency [11]

Cc1cc2nc(N)sc2cc1C
active: Potency [7] 1.38 µM | Potency [2] 5.69 µM | Potency [5] 2.19 µM
inactive: outcome [1] | Potency [6] | Potency [8] | Potency [3] | Potency [9] | Potency [4]
